Assay results: PubChem BioAssay
Results with a measured potency or affinity are listed apart. Results filed as inconclusive are left out. Activity calls are given as the source filed them. Unless noted, no rule for the calls is given here.

Key:
[1] = cytotoxicity in IOSE-T80 ovarian epithelial cells, dose response, selectivity assay for PAX8 inhibitor project, cell-based, cherry-pick (AID 687032;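 active = fitted half-maximal concentration for viability loss no higher than twice the top valid dose, in every repeat run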;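 also: cells exposed to compound for 96 h before reading; 0% = neutral control wells and -100% = 2 µM mitoxantrone kill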)
[2] = inhibitors of CMV-promoter luciferase reporter, dose response, counter-screen for Pax8 inhibitor project, cell-based, HEK293, luminescence, dry powder (AID 743020;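 active = signal-lowering compounds whose fitted half-maximal concentration is at or below twice the top tested dose in every run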;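 also: HEK293 cells stably expressing the CMV luciferase reporter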)
[3] = non-specific cell cytotoxicity, dose response, cytotoxicity control for PAX8 inhibitor project, plate reader, dry powder samples (AID 743021)
[4] = IGROV1 ovarian cancer cell cytotoxicity, dose response, PAX8 inhibitor project, plate reader, dry powder samples (AID 743043);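 also: more negative means fewer viable cells or more cytotoxicity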
[5] = NIH:OVCAR-3 ovarian cancer cell cytotoxicity, dose response, PAX8 inhibitor project, plate reader, dry powder samples (AID 743044); settings: max activity: at 35 µM, active compounds read low unless noted
[6] = IOSE-T80 ovarian epithelial cell cytotoxicity, dose response, cytotoxicity control for PAX8 inhibitor project, plate reader, dry powder samples (AID 743045);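 also: 0% = neutral control median and -100% = positive control median; more negative values mean more cell killing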
[7] = A2780 ovarian cancer cell cytotoxicity, dose response, cytotoxicity control, plate reader, dry powder samples (AID 743046);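 also: 0% = neutral control wells and -100% = cytotoxic reference compound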
[8] = cytotoxicity in OVCAR8 ovarian cancer cells, dose response, PAX8 project, cell-based, plate reader, dry powder samples (AID 743197)
[9] = cytotoxicity in PAX8-dependent RMG-1 cells, dose response, cell-based, cherry-pick (AID 687029;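 active = signal drop whose fitted half-maximal concentration is at most twice the top valid dose, in every test run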;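 also: cells exposed to compound for 96 hours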)
[10] = HepG2 cell cytotoxicity, dose response, cytotoxicity control, plate reader, cherry-pick, antagonist series (AID 743416);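 also: 0% = neutral control wells and -100% = positive control wells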

Measured: max activity

COc1cc(/C=C/C(=O)N2CCC=CC2=O)cc(OC)c1OC
inactive: [1] | [2] | [3]

C=C(C)c1cccc(C(C)(C)NC(=O)N2CCN(c3ccccc3OC)CC2)c1
inactive: [1] | [2] | [3]

CS(=O)(=O)Nc1ccc2c(c1)[C@@H]1C[C@@H](CC(=O)NCc3ccc(-c4ccccc4)cc3)O[C@@H](CO)[C@@H]1O2
inactive: [1] | [2]

COc1cccc(-c2ccc3c(c2)[C@@H]2[C@@H](CCN2S(=O)(=O)c2ccccc2C)[C@H](CO)N3C)c1
inactive: [1] | [2] | [3] | [4] | [5] -25.8% [at 30 µM, active compounds read low] | [6] | [7] | [8]

Cc1ccc(S(=O)(=O)N(C)C[C@@H]2Oc3ccc(NC(=O)Nc4ccc(C(F)(F)F)cc4)cc3CC(=O)N([C@@H](C)CO)C[C@@H]2C)cc1
inactive: [1] | [2] | [3]

CC(C)(C)c1nnc(NC(=O)CCS(=O)(=O)c2ccccc2)s1
inactive: [9] | [3] | [6] | [7]

COc1ccccc1C#Cc1ccc([C@H]2[C@H](C#N)N(C(=O)C3CCCC3)[C@H]2CO)cc1
inactive: [9] | [7] | [10]

COc1ccc(S(=O)(=O)Nc2ccc3c(c2)C(=O)N([C@H](C)CO)C[C@H](C)[C@H](CN(C)S(=O)(=O)c2ccc(F)cc2)OCCCC[C@H](C)O3)cc1
inactive: [9] | [3] | [4] | [5] -7.5% | [6] | [7] | [8]

C[C@@H]1CN([C@@H](C)CO)C(=O)c2cc(N(C)C)ccc2O[C@@H](C)CCCCO[C@H]1CN(C)S(=O)(=O)c1ccc(F)cc1
inactive: [1] | [2] | [3] | [4] | [5] 16.1% [at 0.26 µM, active compounds read low] | [6] | [7] | [8]

O=C(C1CCC1)N1CCCCN2[C@H](CO)[C@H](c3ccc(-c4cccc(F)c4)cc3)[C@H]2C1
inactive: [1] | [2] | [3] | [4] | [5] 7.58% [at 0.26 µM, active compounds read low] | [6] | [7] | [8]

C[C@H](CO)N1C[C@H](C)[C@H](CN(C)CC2CCCCC2)OCCCC[C@H](C)Oc2ccc(NC(=O)Nc3ccccc3)cc2C1=O
inactive: [9] | [3] | [6] | [7] | [8]

C[C@@H]1CCCCO[C@H](CN(C)C(=O)c2ccccc2)[C@H](C)CN([C@@H](C)CO)C(=O)c2cc(NC(=O)Nc3ccc(C(F)(F)F)cc3)ccc2O1
inactive: [1] | [2] | [3] | [4] | [6]

C[C@@H]1CCCCO[C@H](CN(C)Cc2ccncc2)[C@H](C)CN([C@H](C)CO)C(=O)c2cc(NC(=O)Nc3ccc(C(F)(F)F)cc3)ccc2O1
not listed: [5] | [9] | [10]
inactive: all other assays above

COc1ccccc1NC(=O)N1CCCCN2[C@H](C1)[C@@H](c1ccc(-c3cccc(C#N)c3)cc1)[C@@H]2CO
inactive: [1] | [2] | [3] | [4] | [6] | [7]

C[C@@H]1CCCCO[C@@H](CN(C)Cc2ccncc2)[C@H](C)CN([C@@H](C)CO)C(=O)c2cc(NC(=O)Nc3ccc(C(F)(F)F)cc3)ccc2O1
inactive: [1] | [2] | [3] | [4] | [6] | [7]

C[C@@H]1CCCCO[C@@H](CN(C)Cc2ccc(C(F)(F)F)cc2)[C@H](C)CN([C@@H](C)CO)C(=O)c2cc(NS(=O)(=O)c3ccc(Cl)cc3)ccc2O1
inactive: [1] | [2] | [3] | [4] | [5] -25.4% [at 8 µM, active compounds read low] | [6] | [7] | [8]

C[C@@H]1CN([C@@H](C)CO)C(=O)c2cc(NC(=O)CCC(F)(F)F)ccc2O[C@@H](C)CCCCO[C@H]1CN(C)Cc1ccc(C(F)(F)F)cc1
inactive: [9] | [3] | [6] | [7]

CCOc1ccc(C2=Nn3c(nnc3-c3ccccc3OC)SC2)cc1
inactive: [1] | [2]

C[C@@H]1CN([C@H](C)CO)C(=O)c2cc(NC(=O)Cc3ccccc3)ccc2O[C@@H](C)CCCCO[C@H]1CN(C)Cc1ccc(C(F)(F)F)cc1
inactive: [1] | [2] | [3] | [4] | [6] | [7]

C[C@H]1CN([C@@H](C)CO)S(=O)(=O)c2ccc(C#Cc3ccccc3F)cc2O[C@H]1CN(C)C(=O)c1ccc2c(c1)OCO2
inactive: [1] | [2] | [3] | [4] | [5] -13% | [6] | [7] | [8]

O=C(CCS(=O)(=O)c1ccccc1)Nc1nc2ccc(F)cc2s1
inactive: [9] | [3] | [6] | [7]

C[C@@H]1CCCCO[C@H](CN(C)Cc2ccc(C(F)(F)F)cc2)[C@@H](C)CN([C@@H](C)CO)C(=O)c2cc(NC(=O)c3ccccc3)ccc2O1
inactive: [9] | [6] | [7]

COc1ccc(-c2cc(C(F)(F)F)nc(S(=O)(=O)CCCC(=O)Nc3cc(C)on3)n2)cc1OC
inactive: [9] | [3] | [7]

COc1ccc(-c2cnc3c(NC=O)cc(-c4ccccc4OC)cn23)cc1OC
inactive: [9] | [3]

C[C@H]1CCCCO[C@@H](CN(C)Cc2ccncc2)[C@@H](C)CN([C@@H](C)CO)C(=O)c2cc(NC(=O)Nc3ccc(C(F)(F)F)cc3)ccc2O1
inactive: [1] | [2] | [3] | [4] | [5] -18.9% [at 16 µM, active compounds read low] | [6] | [7]

C[C@H]1CCCCO[C@H](CN(C)Cc2ccc(C(F)(F)F)cc2)[C@@H](C)CN([C@@H](C)CO)C(=O)c2cc(NC(=O)Nc3ccc(F)cc3)ccc2O1
inactive: [1] | [2] | [3] | [4] | [5] -16.7% | [6] | [7] | [8]

O=S(=O)(c1ccccc1F)N1CC[C@@H]2[C@H](CO)Nc3ccc(C4=CCCCC4)cc3[C@@H]21
inactive: [1] | [2] | [3] | [4] | [5] 8.04% | [6] | [7] | [8]

Oc1ccc(Cc2ccccc2)c2cccnc12
inactive: [9] | [3]

C[C@H]1CCCCO[C@H](CN(C)C(=O)Nc2ccc(C(F)(F)F)cc2)[C@@H](C)CN([C@@H](C)CO)C(=O)c2cc(NS(=O)(=O)c3cccs3)ccc2O1
inactive: [1] | [2] | [3] | [4] | [5] -51.4% | [6] | [7] | [8]

O=C(CN1C(=O)c2ccccc2S1(=O)=O)c1ccc(Cl)cc1Cl
inactive: [9] | [3] | [4] | [5] | [6] | [7]

C[C@@H]1CCCCO[C@H](CN(C)C(=O)Cc2ccccc2)[C@@H](C)CN([C@@H](C)CO)C(=O)c2cc(NS(=O)(=O)c3ccc(Cl)cc3)ccc2O1
inactive: [9] | [3] | [4] | [6]

C[C@H](CO)N1C[C@H](C)[C@@H](CN(C)C(=O)c2ccc3c(c2)OCO3)Oc2cc(C#Cc3ccccc3F)ccc2S1(=O)=O
inactive: [1] | [3] | [4] | [5] -4.28% | [6] | [7] | [8]

COc1ccc(CN(C)C[C@H]2OCCCC[C@H](C)Oc3ccc(NC(=O)Nc4ccc(C(F)(F)F)cc4)cc3C(=O)N([C@H](C)CO)C[C@H]2C)cc1
inactive: [1] | [2] | [3] | [6] | [7]

O=C(CN1C(=O)c2ccccc2S1(=O)=O)c1ccc2c(c1)OCCO2
inactive: [1] | [2] | [3] | [10]

C[C@@H]1CN([C@H](C)CO)C(=O)c2cc(NS(=O)(=O)c3ccc(Cl)cc3)ccc2O[C@@H](C)CCCCO[C@H]1CN(C)C(=O)Nc1ccc(C(F)(F)F)cc1
inactive: [1] | [3] | [6]

COc1ccc(S(=O)(=O)N(C)C[C@@H]2OCCCC[C@H](C)Oc3ccc(NS(=O)(=O)c4ccccc4)cc3C(=O)N([C@H](C)CO)C[C@H]2C)cc1
inactive: [1] | [2] | [3] | [6] | [7]

C[C@@H]1CCCCO[C@@H](CN(C)Cc2ccc(Cl)c(Cl)c2)[C@@H](C)CN([C@@H](C)CO)C(=O)c2cc(NC(=O)Nc3ccccc3)ccc2O1
inactive: [1] | [2] | [3] | [6] | [7] | [8]

C[C@@H]1CN([C@H](C)CO)C(=O)c2cc(NC(=O)Nc3ccc(F)cc3)ccc2O[C@@H](C)CCCCO[C@@H]1CN(C)Cc1ccc(C(F)(F)F)cc1
inactive: [1] | [3] | [4] | [6] | [7]

COc1cc(-c2cnc3c(NC=O)cc(-c4cccc(NC(C)=O)c4)cn23)cc(OC)c1OC
inactive: [1] | [3]

C[C@H]1CCCCO[C@H](CN(C)C(=O)Nc2cccc3ccccc23)[C@@H](C)CN([C@@H](C)CO)C(=O)c2cc(NS(=O)(=O)c3ccc(Cl)cc3)ccc2O1
inactive: [1] | [2] | [3] | [5] -25.9% | [6] | [7]
